Data reported in PubChem BioAssay.

Test: modulators of S6 phosphorylation in cells, primary screen, cell-based, A549, cytoblot, luminescence, serum-stimulated (AID 1158);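 note: serum-stimulated A549 lung adenocarcinoma cells; signal is phosphorylated S6 detected by cytoblot immunostaining with HRP secondary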
Conditions: A549 phospho-S6 cytoblot, 5 h, higher = more signal
For CC1CC/C=C\[C@H]2OC34C=CCN(Cc5ccccc5)C(=O)[C@H]3N(CCCCCO)C(=O)[C@@H]4C2C(=O)O1 (stereo partly specified), the z-score was -0.689.
Work on COCCOC(=O)N1C(=O)[C@@]2(c3cc(C#CCNC(N)=O)ccc31)[C@H](C(=O)N1CCc3cc(OC)c(OC)cc3C1)[C@H]1C(=O)O[C@H](c3ccccc3)[C@H](c3ccccc3)N1[C@@H]2c1ccc(OCCO)cc1 yielded a z-score of 0.412.
Work on O=C1OCCC/C=C\[C@H]2OC34C=CCN(Cn5nnc6ccccc65)C(=O)[C@H]3N(CCCCCO)C(=O)[C@@H]4C12 (stereo partly specified) yielded a z-score of -0.339.
In the case of O=C(O)[C@@]1(Cc2ccccc2)N=C(c2ccc(OCCCO)cc2)O[C@H]1c1ccccc1, the z-score is reported as -0.134.
Compound Cc1ccc(S[C@]2(C(=O)NC3CC3)CC(=O)N(C3CCCCC3)[C@@H]2c2ccc(CO)cc2I)cc1 has a z-score of -0.208.
Work on O=C/C=C/c1ccc2c(c1)OCO2 yielded a z-score of 1.25.
In the case of CC(C)(C)OC(=O)CC[C@@]1(C(=O)O)N=C(c2ccc(OCCCO)cc2)O[C@@H]1c1ccccc1N=[N+]=[N-], the z-score is reported as -0.342.
Work on COCCOC(=O)N1C(=O)[C@@]2(c3cc(C#CCC(C(=O)OC)C(=O)OC)ccc31)[C@H](C(=O)N1CCN(c3ncccn3)CC1)[C@H]1C(=O)O[C@H](c3ccccc3)[C@H](c3ccccc3)N1[C@@H]2c1ccc(OCCO)cc1 yielded a z-score of 2.2.
COCCOC(=O)N1C(=O)[C@@]2(c3cc(C#CCC(C(=O)OC)C(=O)OC)ccc31)[C@H](c1ccc(O)cc1)N1[C@H](c3ccccc3)[C@H](c3ccccc3)OC(=O)[C@H]1[C@@H]2C(N)=O showed a z-score of -0.185.
Compound C=CCOC(=O)[C@@H]1[C@H]2C(=O)O[C@H](c3ccccc3)[C@H](c3ccccc3)N2[C@H](c2ccc(OCCOC(=O)[C@@H]3C[C@@H]4C(=O)NCC(=O)N4[C@@H]3c3cccc(OCCO)c3)cc2)[C@@]12C(=O)Nc1ccc(I)cc12 has a z-score of -0.5.
Compound C#CCN(C(/C=C/c1ccccc1)CO)C(C(=O)O)c1ccccc1 (stereo unspecified) has a z-score of 1.81.
With COC(=O)[C@@]1(Cc2ccc(F)cc2)[C@H]2c3cc(C(=O)N4CCCC4)n(Cc4cccc5ccccc45)c3C[C@H]2CN1C(=O)c1ccccc1 the z-score was -0.875.
CC(C)CNC(=O)[C@@H]1c2ccccc2C(=O)N(Cc2cc(C(F)(F)F)cc(C(F)(F)F)c2)[C@H]1c1ccc(CO)cc1 gave a z-score of 0.578.
COc1cc2c(cc1OC)CN(C(=O)[C@@H]1[C@H]3C(=O)O[C@H](c4ccccc4)[C@H](c4ccccc4)N3[C@H](c3ccccc3OCCO)[C@@]13C(=O)Nc1ccc(C#CCNC(N)=O)cc13)CC2 showed a z-score of 3.09.
Work on COC(=O)c1ccc(C(O)C2C=CC3C(=O)N(c4ccccc4)C(=O)C3N2Nc2ccc(C#N)cc2)o1 (stereo unspecified) yielded a z-score of -0.757.
In the case of CC(=O)NCCCC[C@@H]1NC(=O)[C@@H]2C[C@H](C(=O)NCCCCCCNC(=O)CS)[C@H](c3ccc(O)cc3)N2C1=O, the z-score is reported as -0.0593.
Work on O=c1cccc(C=Cc2ccccc2)o1 yielded a z-score of -0.39.
COc1ccc([Si](C)(C)[C@@H]2[C@@H](CC(=O)N3CCC[C@H]3CO)O[C@]3(C(=O)N(C)c4c(Br)cc(C)cc43)[C@H]2C)cc1 showed a z-score of -0.415.
In the case of CC(C)N1C(=O)[C@@]2(c3ccc([N+](=O)[O-])cc3)CC(=O)N(CC34CC5CC(CC(C5)C3)C4)[C@@H]2c2ccc(CO)cc21, the z-score is reported as -0.561.
Work on COC(=O)[C@@]1(Cc2ccccc2)N=C(c2ccc(OCCCO)cc2)O[C@H]1c1ccccc1N=[N+]=[N-] yielded a z-score of 0.661.
N#Cc1ccc(NN2C(C(O)c3ccc([N+](=O)[O-])cc3)C=CC3C(=O)N(c4ccccc4)C(=O)C32)cc1 (stereo unspecified) showed a z-score of -0.946.
For [N-]=[N+]=Nc1ccccc1[C@@H]1OC(c2ccc(OCCCO)cc2)=N[C@]1(CCS(=O)(=O)c1ccccc1)C(=O)N1CCOCC1, the z-score was -0.444.
O=C(O)[C@H]1C[C@H]2C(=O)NCC(=O)N2[C@H]1c1ccc(O)cc1 gave a z-score of 0.586.
Work on O=c1cccc(CCc2ccccc2)o1 yielded a z-score of -0.467.
Compound CCN(CC)c1ccc(N2CC=CC34O[C@@H]5C=CCCOC(=O)C5[C@H]3C(=O)N(CCCCCO)[C@@H]4C2=O)cc1 (stereo partly specified) has a z-score of -0.195.
Work on COCCCNC(=O)[C@@]1(c2ccc([N+](=O)[O-])cc2)CC(=O)N(CC23CC4CC(CC(C4)C2)C3)[C@@H]1c1ccc(CO)cc1 yielded a z-score of 0.0694.
For [N-]=[N+]=NCc1ccccc1C[C@]1(C(=O)NCC(O)CO)N=C(c2ccc(OCCCO)cc2)O[C@H]1c1ccccc1N=[N+]=[N-] (stereo partly specified), the z-score was 0.828.
[N-]=[N+]=NCc1ccccc1[C@@H]1OC(c2ccc(OCCCO)cc2)=N[C@]1(Cc1ccccc1N=[N+]=[N-])C(=O)NCc1ccccc1 showed a z-score of -0.33.
In the case of O=C1OCC=C[C@H]2OC34C=CCN(c5ccc(Cl)cc5)C(=O)[C@H]3N(CCCCCCO)C(=O)[C@@H]4[C@@H]12 (stereo partly specified), the z-score is reported as -0.243.
CC(C)C[C@@H]1NC(=O)[C@H]2C[C@@H](C(=O)NCCCCCNC(=O)CS)[C@@H](c3cccc(OCCO)c3)N2C1=O showed a z-score of -0.592.
Compound COC(=O)[C@@]1(Cc2ccccc2)[C@H]2c3cc(C(=O)N4CCCC4)n(Cc4ccc(C)o4)c3C[C@H]2CN1C(=O)c1ccccc1 has a z-score of -0.504.
Work on O=C1c2ccccc2[C@@]2(Cc3ccccc3N(Cc3ccccc3)C2=O)[C@H](c2ccc(CO)cc2)N1C1CCCCC1 yielded a z-score of 0.126.
Work on COc1ccccc1CN1C(=O)c2ccccc2[C@@H](C(=O)NCCN2CCOCC2)[C@@H]1c1ccc(CO)cc1 yielded a z-score of 0.513.
For COc1cccc(C(=O)O[C@H]2CC[C@]3(C)C4=C(CCC3C2(C)C)[C@]2(C)CC[C@H]([C@H](C)CCCC(C)C)[C@@]2(C)CC4)c1 (stereo partly specified), the z-score was 0.801.
C[C@H]1NC(=O)[C@H](Cc2ccccc2)NC(=O)[C@@]23C(=O)N[C@@H](Cc4ccccc4)C2[C@H](C)[C@@]2(C)O[C@H]2C3/C=C/C/C=C\CNC1=O (stereo partly specified) gave a z-score of 0.423.
CS(=O)(=O)CCOC(=O)C1=CC(CCCO)=CC(c2cccs2)N(Cc2cc3c(cc2Br)OCO3)C=C1C(=O)OCCS(C)(=O)=O (stereo unspecified) showed a z-score of 0.252.
